# Bioassay records deposited in PubChem BioAssay by The Scripps Research Institute Molecular Screening Center.
# Compounds with a hit are over-represented: about 2.8% of the library has one in this group of screens.
# PAFAH1B3 inh = inhibitors of human PAFAH1B3; Q15102; recombinant PAFAH1B3, FP-rhodamine probe, fluorescence polarization; inhibition, % at 3.39 µM; 0.28% of 340,000 active; AID 492972;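 active = inhibition above the screen-wide average of all tested compounds plus 3 SD, cut at about 25% in these data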;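 also: 0% = enzyme with DMSO only and 100% = wells lacking PAFAH1B3 protein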
# Target sequence (Q15102 whole entry, looked up): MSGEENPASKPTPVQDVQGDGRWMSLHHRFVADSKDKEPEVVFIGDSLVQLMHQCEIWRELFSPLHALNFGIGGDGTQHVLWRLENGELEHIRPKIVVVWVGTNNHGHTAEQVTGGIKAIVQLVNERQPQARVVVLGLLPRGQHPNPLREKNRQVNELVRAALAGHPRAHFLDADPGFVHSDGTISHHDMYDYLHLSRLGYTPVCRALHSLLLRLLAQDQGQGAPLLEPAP
# PME-1 inh = blocks human protein phosphatase methylesterase 1. Q9Y570. recombinant PME-1, FP-Rh probe fluorescence polarization. inhibition, % at 5.9 µM. 0.53% of 320,000 active;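 active = inhibition above the campaign mean of all compounds plus 3 SD, cut at about 26% in these data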;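 also: competitive labeling of PME-1 active site by serine hydrolase directed probe; 0% = PME-1 with DMSO and 100% = wells lacking PME-1 enzyme; inhibitors block probe labeling so polarization falls and inhibition rises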
# Fam108B inh = counter-screen for RBBP9 inhibitors: inhibitors of mouse Fam108B. recombinant Fam108B, FP-Rh probe fluorescence polarization. inhibition, % at 9.51 µM. 0.33% of 300,000 active;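 active = inhibition above the screen mean inhibition plus 3 SD, computed separately per campaign, cut at about 18% in these data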;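 also: inhibitors lower polarization as less probe binds the enzyme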
# pPAFAH FP inh = pPAFAH (human) enzyme inhibition; Q13093; recombinant pPAFAH, FP-rhodamine probe fluorescence polarization; inhibition, % at 3.39 µM; 1.5% of 330,000 active; AID 463082;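 active = inhibition above the mean inhibition across the screen plus 3 SD, cut at about 25% in these data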;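 also: inhibitors block binding of the rhodamine activity-based probe so polarization drops; 0% = enzyme with DMSO and 100% = wells lacking pPAFAH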
# PAFAH2 FP inh = inhibitors of human PAFAH2 | Q99487 | recombinant PAFAH2, FP-rhodamine activity probe, fluorescence polarization | inhibition, % at 3.39 µM | 0.99% of 340,000 active | AID 492956;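 active = inhibition above the mean over all tested compounds plus 3 SD, cut at about 30% in these data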;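 also: inhibitors block probe labeling of enzyme so polarization drops; 0% = enzyme with DMSO and 100% = wells lacking PAFAH2 protein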
# PAFAH1B2 inh = PAFAH1B2 (human) inhibition | P68402 | recombinant PAFAH1B2, FP-rhodamine activity probe, fluorescence polarization | inhibition, % at 3.39 µM | 1.2% of 340,000 active | AID 492953;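 active = inhibition above the mean of all tested compounds plus 3 SD, cut at about 24% in these data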;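 also: 0% = enzyme with DMSO and 100% = wells lacking PAFAH1B2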
# Target sequence (P68402 whole entry, looked up): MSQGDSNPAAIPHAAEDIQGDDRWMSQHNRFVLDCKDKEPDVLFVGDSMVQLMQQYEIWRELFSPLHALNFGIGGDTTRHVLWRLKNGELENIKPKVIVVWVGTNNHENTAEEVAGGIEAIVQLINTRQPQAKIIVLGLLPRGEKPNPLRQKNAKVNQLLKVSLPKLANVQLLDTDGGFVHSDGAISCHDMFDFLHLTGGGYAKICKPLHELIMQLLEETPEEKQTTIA
# PAFAH2 FP conf = confirmation of human PAFAH2 inhibitors; 65% of 2,300 active; inhibition, % at 3.39 µM; recombinant PAFAH2, FP-rhodamine activity probe, fluorescence polarization; shares compounds with PAFAH2 FP inh;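 active = mean inhibition over three repeats above a set limit taken from the earlier primary screen, cut at about 30% in these data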;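 also: inhibitor blocks binding of rhodamine activity probe so polarization falls; 0% = enzyme with DMSO and 100% = wells lacking PAFAH2 protein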
# * = called active by the depositor; x = no result given.
SMILES,PAFAH1B3 inh,PME-1 inh,Fam108B inh,pPAFAH FP inh,PAFAH2 FP inh,PAFAH1B2 inh,PAFAH2 FP conf
Cc1c(Cl)cccc1NC(=O)COC(=O)c1ccc(CN2CCCC2=O)cc1,7,-2,x,7,76*,0,67*
CN(C)CCNc1ncnc2c1sc1nc(-c3ccccc3)c3c(c12)CCCC3,0,-4,1,-8,-2,1,x
Cc1cc(C)n(-c2ccc(C(=O)OCC(=O)Nc3ccccc3F)cc2)n1,5,x,x,24,62*,3,51*
Cc1cc(C)cc(N=Cc2ccc([N+](=O)[O-])s2)c1,21,3,7,4,15,5,x
O=C(CN(C(=O)CNC(=O)c1ccco1)c1ccccc1F)NC1CCCCC1,3,0,1,-2,3,-6,x
COc1ccc(OC)c(/C=C/C(=O)OCC(=O)NCc2ccco2)c1,7,2,x,0,40*,1,28
CC1CCCC(NC(=O)c2ccc3c(c2)OCCO3)C1C (configuration not stated),1,2,x,3,28,4,x
Cc1cc(C(=O)OCC(=O)Nc2cccc(S(=O)(=O)N(C)C)c2)c(C)o1,-4,7,1,1,45*,1,34*
Cc1cc(C(=O)N2CCN(Cc3ccccc3)CC2)ccc1[N+](=O)[O-],10,-9,4,-6,119*,-2,2
N#Cc1cccc(NC(=O)COC(=O)c2cccc(N3C(=O)c4ccccc4C3=O)c2)c1,-13,-2,-5,10,67*,-13,79*
C=C(C)COc1ccc2c(C)c(C)c(=O)oc2c1OCC(=C)C,4,-3,-2,9,38*,3,40*
O=C(Nc1cccc(S(=O)(=O)NC2=NCCC2)c1)c1ccc(=O)[nH]c1,3,-1,x,4,-2,4,x
CCC(CO)Oc1cc(NCc2ccc(C(C)(C)C)cc2)c2ncn(C(C)C)c2c1 (configuration not stated),6,x,x,25,4,4,x
COc1ccc(/C=C2/SC(c3ccc(C)cc3)=NC2=O)cc1OC,3,6,4,4,38*,3,26
CCOC(=O)C1CC2=C(CCCC2=O)NC1=O (configuration not stated),7,x,x,x,32*,3,22
O=C(COC(=O)c1ccc(Cl)c(S(=O)(=O)N2CCCCC2)c1)NCC1CCCCC1,-2,1,x,0,20,3,x
CC(NC(=O)CN1C(=O)NC2(CCCCCC2)C1=O)c1ccccc1 (configuration not stated),7,-2,x,1,-5,4,x
COc1ccc(N2C(=O)C3[C@@H](C2=O)C2(Cl)C(Cl)=C(Cl)C3(Cl)C2(OC)OC)cc1 (some centres not stated),-1,-3,-6,4,33*,4,31*
COC(=O)CCCC1=CC2=CC(=O)C(C)(OC(=O)c3cccs3)C(=O)C2=CN1c1ccccc1 (configuration not stated),5,5,2,11,3,6,x
N#CC1(NC(=O)COC(=O)C23CC4CC(CC(O)(C4)C2)C3)CCCCC1,9,0,2,8,48*,4,45*
CC(C)Oc1ccc(S(=O)(=O)N2CCOCC2)cc1NC(=O)C(C)Oc1ccc(F)cc1 (configuration not stated),1,13,2,3,0,5,x
Cc1c(C)c2c(OCC(=O)NCC(C)C)cc3c(c2oc1=O)CCC(C)(C)O3,6,x,x,x,72*,4,52*
Cc1ccsc1C(=O)OC(C)C(=O)Nc1ccc(Cl)cn1 (configuration not stated),10,x,x,-1,-2,7,x
O=C(NCc1ccccc1F)c1cccc(S(=O)(=O)N2CCCCCC2)c1,9,-79,x,-9,1,8,x
c1ccc(-c2csc(NC3CCCCC3)n2)cc1,-4,0,-5,4,0,3,x
CC(=O)NCCSc1ccc(S(=O)(=O)N2CCCC2)cn1,6,2,x,3,6,5,x
COc1ccc(NC(=O)c2n[nH]c(=O)c3ccccc23)cc1S(=O)(=O)N1CCCCC1,4,-7,4,-6,-1,-1,x
O=C(NCc1ccc(N2CCCC2=O)cc1)c1ccc(F)cc1,-1,3,-4,2,3,0,x
CC(C(=O)Nc1ccc2c(c1)OCO2)N(C)CC(=O)Nc1ccc(Cl)cc1 (configuration not stated),-5,x,x,x,7,3,x
COc1cc(/C=C2\SC(=O)N(c3ccccc3Cl)C2=O)cc([N+](=O)[O-])c1O,20,x,x,x,36*,14,23
